Bioassay records deposited in PubChem by National Center for Advancing Translational Sciences (NCATS).
Most compounds without a hit are left out; they make up all but 8.8% or so of the library.
LMNA splice mod: changes lamin A minigene splicing in HeLa cells; HeLa LMNA splicing GFP/RFP minigene ratio, 48 h; Potency, µM (titrated, usually from 46.1 µM), actives largely listed as inhibitors; hit rate 0.01% among 200,000; active means well fitted inhibition curve with a large enough effect in the signal ratio, with a control signal flat, not every such curve was filed as active; inconclusive means small, poorly fitted or top-dose-only effect, or effect the other way, or a change in a side signal; the % refers to the signal ratio
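Read-out is the ratio of GFP to DsRed2 object intensity, acquired by 488 nm laser-scanning cytometry on HeLa lamin A-EGFP minigene reporter cells. Compound incubation 48 hrs at 37 °C in Opti-MEM with 2% FBS; DMSO 0.5% final.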
ALDH1A1 inh: inhibitors of human aldehyde dehydrogenase 1A1; P00352; Purified ALDH1A1, NADH fluorescence, propionaldehyde substrate; Potency, µM (titrated, usually from 75.3 µM), most hits filed as inhibitors; hit rate 7.3% among 220,000
HPGD block: blocks human HPGD enzyme activity; Potency, µM, hits mostly inhibitors; purified HPGD, NADH fluorescence kinetic, PGE2 substrate; P15428; hit rate 4.3% among 150,000
Target sequence (P15428 whole entry, looked up): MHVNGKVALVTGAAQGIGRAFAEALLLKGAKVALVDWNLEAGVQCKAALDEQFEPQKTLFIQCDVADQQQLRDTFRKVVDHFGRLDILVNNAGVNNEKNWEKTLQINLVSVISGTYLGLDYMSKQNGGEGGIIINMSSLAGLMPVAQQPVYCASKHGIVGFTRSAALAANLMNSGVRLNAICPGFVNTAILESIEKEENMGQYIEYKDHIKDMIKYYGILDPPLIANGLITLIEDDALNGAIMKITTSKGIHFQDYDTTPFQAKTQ
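NADH formation kinetics: reaction with 30 uM PGE2 and 1 mM NAD+ (final), 20 nM enzyme, Tris-HCl pH 8 with Tween 20, after 15 min compound preincubation at room temperature. Fluorescence change, last versus first of five reads.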
HTT ATP protect: Huntington cell model cytoprotection by ATP luminescence; hit rate 0.14% among 230,000; Potency, µM (highest dose often 56.4 µM), actives largely listed as activators; AID 1471; PC12 HTT-Q103 induced, cytoprotection, ATP luminescence, 40 h; active means well fitted curve in the direction sought with a large enough effect; inconclusive means small, poorly fitted or top-dose-only effect, or another doubt; inactive means no such curve, though single readings can be large; an effect the other way counts as inactive or inconclusive; further: nearly all actives have a fitted effect of over 45% in size
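ATP quantification (ATPlite) reports survival of PC12 cells in which tebufenozide, 100 nM final, switches on Htt exon 1 with 103 glutamines linked to GFP; compounds are titrated.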
HTT aggregate: inhibitors of mutant huntingtin aggregate formation in PC12 cells; hit rate 1.1% among 220,000; PC12 HttQ103-GFP aggregates, Acumen cytometry, 40 h; Potency, µM (highest dose often 46.1 µM), hits mostly inhibitors; active means well fitted curve in the direction sought with a large enough effect; inconclusive means small, poorly fitted or top-dose-only effect, or another doubt; inactive means no such curve, though single readings can be large; an effect the other way counts as inactive or inconclusive; further: nearly all actives have a fitted effect of over 60% in size
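Quantitative HTS on tebufenozide-induced (100 nM) PC12 cells stably expressing polyQ103 Huntingtin exon 1–GFP. Reduction of bright GFP aggregates, detected by laser scanning cytometry after lysis, identified actives across the titration.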
Hits are given with their value; [ ] = dose if it differs, or a comment. Unless noted, the call rests on the fitted dose curve; in most records, active means well fitted inhibition curve with a large enough effect (not every such curve was filed as active); inconclusive means small, poorly fitted or top-dose-only effect, or another doubt; inactive means no such curve, though single readings can be large or run the other way.

Screening CCOCCCNC(=O)C(c1ccc(OC)cc1)N(Cc1ccc2c(c1)OCO2)C(=O)c1ccccn1 (stereo not given) returned LMNA splice mod inactive[9.22 µM], ALDH1A1 inh inactive, HTT ATP protect inactive and HTT aggregate inactive.
Screening CN(C)CC#Cc1cncc(C(=O)NNC(=O)Nc2ccc(Cl)cc2)c1 returned LMNA splice mod inconclusive, ALDH1A1 inh 25µM, HTT ATP protect inactive[10 µM] and HTT aggregate inactive[9.22 µM].
CC(C)c1ccc(Oc2cccc(C(=O)/C(C#N)=C/N(C)C)c2)cc1 was read as LMNA splice mod inactive, ALDH1A1 inh inactive, HPGD block 16µM, HTT ATP protect inactive and HTT aggregate inactive.
For Cc1ccc(CNC(=O)c2ccc(N3CCCC3=O)cc2)cc1 the results were LMNA splice mod inactive, ALDH1A1 inh inactive, HPGD block inactive, HTT ATP protect inactive and HTT aggregate inactive.
`CC1=CC(=C(C#N)C#N)C=C(C)N1CCC(C)C` gave LMNA splice mod inconclusive, ALDH1A1 inh 28µM, HTT ATP protect inactive and HTT aggregate inactive.
Screening C=CCNC(=S)N1CCN(Cc2ccccc2)CC1 returned LMNA splice mod inactive, ALDH1A1 inh 14.1µM, HTT ATP protect inactive[10 µM] and HTT aggregate inactive[9.22 µM].
For O=C(Nc1ccc(Oc2ccccc2)cc1)C1CCN(c2c3c(nc4ncnn24)CCC3)CC1 the results were LMNA splice mod inconclusive, ALDH1A1 inh inconclusive, HPGD block inactive, HTT ATP protect inactive and HTT aggregate 8.9µM.
For O=C(O)/C=C/c1cn(-c2ncc(C(F)(F)F)cc2Cl)c2ccccc12 the results were LMNA splice mod inactive, ALDH1A1 inh inactive, HPGD block 2µM, HTT ATP protect inactive and HTT aggregate inactive.
Cc1cccc(NC(=O)CN2C(=O)N/C(=C/c3ccc(C)o3)C2=O)c1 was read as LMNA splice mod inactive, ALDH1A1 inh 10µM, HPGD block inactive, HTT ATP protect inactive[10 µM] and HTT aggregate inactive.
`O=C1CCCC1C(O)c1ccc2ccccc2c1` (stereo not given) gave ALDH1A1 inh inactive, HPGD block inactive and HTT ATP protect inactive.
For CCOC(=O)CSc1nc2cc(C(=O)N3CCCC3)ccc2c(=O)n1Cc1ccccc1 the results were LMNA splice mod inactive, ALDH1A1 inh 25.1µM, HPGD block inactive, HTT ATP protect inactive and HTT aggregate inactive.
O=C(O)CSc1ccc(N=C=S)cc1 was read as ALDH1A1 inh inactive[13.5 µM], HPGD block inactive and HTT ATP protect inactive[10 µM].
For COc1cccc(OC)c1C(=O)NC(=S)NNC(=O)[C@H]1C[C@@H]1c1ccccc1 the results were ALDH1A1 inh inactive, HTT ATP protect inactive[10 µM] and HTT aggregate inactive[9.22 µM].
`CC(C)(C)c1ccc(S(=O)(=O)NNC(=O)C2CCN(Cc3cccc(F)c3)CC2)cc1` gave ALDH1A1 inh 2.24µM, HTT ATP protect inactive and HTT aggregate inactive.
`O=C(Cc1n[nH]c(=O)c2ccccc12)OCC(=O)c1ccc2c(c1)OCCO2` gave LMNA splice mod inconclusive, ALDH1A1 inh inactive, HPGD block inactive, HTT ATP protect inactive and HTT aggregate inactive.
O=C(COc1ccccc1)NCCSCc1ccco1 was read as LMNA splice mod inactive, ALDH1A1 inh inconclusive, HPGD block 22µM, HTT ATP protect inactive[10 µM] and HTT aggregate inactive.
For CCOC(=O)CCCNC(=O)CSc1nc2ccc(OCC)cc2[nH]1 the results were LMNA splice mod inactive, ALDH1A1 inh inactive, HTT ATP protect inactive and HTT aggregate inactive.
For Cc1ccc(C(=O)N2CCN(c3ccc(NC(=S)NC(=O)c4cccs4)cc3)CC2)cc1 the results were LMNA splice mod inconclusive, ALDH1A1 inh 14µM, HTT ATP protect inactive[10 µM] and HTT aggregate inactive[9.22 µM].
`CCOC(=O)Cc1csc(NC(=O)/C=C/c2ccc(OC)cc2)n1` gave LMNA splice mod inactive, ALDH1A1 inh inactive, HTT ATP protect inactive and HTT aggregate inactive.
COc1ccccc1C(=O)Nc1ccc2nc(SCCOc3ccccc3C)sc2c1 was read as LMNA splice mod inactive.
For O=C(O)C1Nc2c(C(=O)N3CCOCC3)cccc2C2C=CCC12 (stereo not given) the results were LMNA splice mod inactive, ALDH1A1 inh inconclusive, HPGD block 25µM, HTT ATP protect inactive and HTT aggregate inactive.
`COc1ccc2c(CC(=O)NCc3ccc4c(c3)OCO4)coc2c1` gave LMNA splice mod inactive, ALDH1A1 inh 8.9µM, HPGD block inactive, HTT ATP protect inactive[10 µM] and HTT aggregate inactive.
Screening O=C(CCN1CCC(c2cccs2)=N1)c1cccs1 returned LMNA splice mod inconclusive, ALDH1A1 inh 3.16µM, HTT ATP protect inactive[10 µM] and HTT aggregate inactive[9.22 µM].
S=c1[nH]nc(Cc2cccs2)n1-c1ccccc1Cl was read as ALDH1A1 inh inconclusive, HTT ATP protect inactive and HTT aggregate inactive.
For Cc1oc2ncn(C)c(=O)c2c1C(=O)N1CCN(c2ccc(Cl)cc2)CC1 the results were LMNA splice mod inactive.
`O=C(NN=C1CCC(c2ccccc2)CC1)c1cc2c(s1)CCCC2` (stereo not given) gave LMNA splice mod inactive, ALDH1A1 inh 7.9µM, HPGD block inactive, HTT ATP protect inactive[10 µM] and HTT aggregate inactive.
For O=C(NC(=S)Nn1cnc2c(cnn2-c2ccccc2)c1=O)c1ccccc1 the results were LMNA splice mod inactive, ALDH1A1 inh 18µM, HPGD block inactive, HTT ATP protect inactive[1.9 µM] and HTT aggregate inconclusive.
`Cc1cc(Cl)ccc1OCC(=O)N1CCN(c2ncccn2)CC1` gave LMNA splice mod inconclusive, ALDH1A1 inh inactive, HTT ATP protect inactive[10 µM] and HTT aggregate inactive.
For CCCS(=O)(=O)N1CC(=O)N(c2ccc(C)cc2C)C(C)(C(=O)NC2CCCCCC2)C1 (stereo not given) the results were LMNA splice mod inactive.
`CCN(CC)S(=O)(=O)c1ccc(C)c(NC(=S)NNC(=O)C2CC2)c1` gave LMNA splice mod inactive, ALDH1A1 inh 8.9µM, HPGD block inactive, HTT ATP protect inconclusive and HTT aggregate inactive.
CCOc1ccc(C(=O)CCN2CCCCC2)cc1 was read as LMNA splice mod inconclusive, ALDH1A1 inh 0.016µM, HPGD block inconclusive, HTT ATP protect inactive and HTT aggregate inactive.
Screening CC(C)Oc1cccc(C(=O)NC(=S)Nc2cccnc2)c1 returned LMNA splice mod inactive, ALDH1A1 inh inconclusive, HPGD block inactive, HTT ATP protect inactive[1.9 µM] and HTT aggregate inactive.
Screening CCOC(=O)N1CCC(=NNS(=O)(=O)c2cccc([N+](=O)[O-])c2)CC1 returned LMNA splice mod inactive, ALDH1A1 inh 10µM, HPGD block inactive, HTT ATP protect inactive and HTT aggregate inactive.
`COc1ccc(CCNc2ncnc3c2oc2ccccc23)cc1OC` gave LMNA splice mod inactive, ALDH1A1 inh inactive, HPGD block inactive, HTT ATP protect inactive and HTT aggregate 2µM.
